This passage reports INHIBITION results from ChEMBL document CHEMBL4513216, “Probing the Open Global Health Chemical Diversity Library for Multistage-Active Starting Points for Next-Generation Antimalarials” (ACS Infect Dis, 2020).

Screen size: about 69,000 compounds; about 8,600 (12%) showed an effect of 50% or more. Shown is part of a subset that was picked to be rich in strong results.

For the experiment, the system named is Plasmodium berghei. Description: Screen against P. berghei liver stage (PbLuc), transformed with Luciferase, at 10uM. It is filed as functional, HepG2. Particulars: tested at 10 uM.
As to `CCN(c1ccsc1C(=O)N1CCSCC1)S(=O)(=O)c1ccccc1`, the INHIBITION is -27.5%.

`Cn1cc(N2C(=O)CC[C@@H]3[C@H]2CCN3Cc2cccc(C#N)c2)cn1`: the INHIBITION is recorded as -24.1%. Consider `Cc1ccc([C@]2(O)CC[C@H]3CN(Cc4cc(C)c(O)c(C)c4)C[C@H]32)nc1`, for which the INHIBITION came out at 45.5%.

Turning to `CCC(=O)N1C[C@@H](C(=O)NC)[C@H](c2ccnc(N3CCCC3)n2)C1`, the INHIBITION worked out at 1.93%. For the compound `CC1=Nc2c(c(=O)[nH]n2C2CCOCC2)C(c2cccc(Br)c2)S1` (centres undefined), the INHIBITION was determined as 3.95%. For `CNC(=O)CSc1cnn(CC(=O)Nc2cccc(Cl)c2C)c(=O)c1Cl`, the INHIBITION is listed as 45.7%.

Take `CCOc1ccccc1OCCN(C)Cc1nccn1C`: the INHIBITION is recorded as 20.5%.

In the case of `Cc1cn2c(n1)CCC(NC(=O)c1ccc(CS(C)(=O)=O)o1)C2` (centres undefined), the INHIBITION turned out to be 13.1%. As for `CCN1CCN(C(=O)c2cccc(CN3CCOCC3)c2)CC1`, the figure is -14.8%; as for `CC(=O)Nc1nc(C(=O)Nc2ccc(F)cc2)cs1`, 31.1%; as for `CCN(CC)CC1CN(Cc2nccs2)Cc2nccn2C1` (centres undefined), -42.8%. Then `O=C(c1cscn1)N1CCN2C[C@H](OCc3cccnc3)C[C@H]2C1`, with 33%; and `CC(=O)Nc1c(C)noc1C=Cc1ccc(S(=O)(=O)NC2CC2)cc1`, with 47.2%; and `Clc1nc2ccccn2c1CNCC1CN(C2CC2)CCO1` (centres undefined), with -34.4%. For the compound `NC(=O)CC1CCN(C(=O)NCCc2ccc(Cl)s2)CC1`, the INHIBITION stood at -17.6%. For the compound `CCn1cc(NC(=O)C2CCN(Cc3noc(C4CC4)n3)CC2)cn1`, the INHIBITION was 18.2%. Then `Cc1cc(C)c(C(=O)N2CCOC(CCN(C)C)C2)o1` (centres undefined), with -5.12%. With `COC(=O)CCC(=O)N1CCC2(CN(Cc3ccc(Cl)cc3)C2)C1`, the INHIBITION is recorded as -26.1%. As to `c1ccc(COC2CCN(Cc3cc4n(n3)CCCNC4)CC2)nc1`, the INHIBITION is 37.9%. As for `O=C(CCn1cc(Cl)cn1)N1CCC2(CC1)[C@H](O)C[C@@H]2OCCO`, the figure is 75.7%; as for `COc1ccc(-c2nc3c([nH]2)CCNC3C(=O)O)c2ccc(C)nc12` (centres undefined), 36.6%; as for `O=C(NCCNc1ncccn1)C1CCN(C(=O)N2CCCC2)CC1`, -33.9%. With `CNC(=O)[C@@H](c1ccccc1OC)N1CCC[C@H]1C(=O)NC(C)(C)C`, the INHIBITION is reported as -22.4%. Then `CC1(C(=O)N2CCOCC2)CN(Cc2c[nH]cn2)CCO1` (centres undefined), with 39.7%; and `Cc1noc(CNC(=O)C(C)(C)NC(=O)OC(C)(C)C)n1`, with 22%.

On to `CC(c1ccco1)N(C)Cc1nc2c(cnn2C)c(=O)[nH]1` (centres undefined), for which the INHIBITION came out at 66.8%.

Regarding `CN(Cc1cccc(O)c1)C(=O)Nc1cccnc1N1CCCC1`, the INHIBITION was 33.3%. Consider `CN1C(=O)CC(c2cnn(C)c2)C12CCN(C(=O)c1cscn1)CC2` (centres undefined), for which the INHIBITION amounted to 61.4%.

For the compound `CN(C)CCCNC(=O)c1cc(-c2ccc3c(c2)CCO3)n[nH]1`, the INHIBITION came out at 54.5%. Regarding `CSc1ccc(NS(=O)(=O)c2cnn(C)c2)cn1`, the INHIBITION is 1.81%.

In the case of `Cn1cc(CN2CCOC[C@H]2c2nc(C(C)(C)C)co2)c2ccccc21`, the INHIBITION is 10%.

With `CC(C)CN(c1cn[nH]c1)S(=O)(=O)c1cccc(C#N)c1`, the INHIBITION worked out at 10.8%.

On to `CC(c1ccccc1F)N(CC(N)=O)C1CC1` (centres undefined), for which the INHIBITION amounted to 72.1%. Turning to `Cc1cc(CC(C)Nc2ncc(C)c(N(C)C)n2)[nH]n1` (centres undefined), the INHIBITION is 63.7%.

With `CCO[C@@H]1CC[C@H]2[C@H]1OCCN2Cc1ccc(F)cc1`, the INHIBITION came to 8.52%. Regarding `CCc1nc(C2CCCN2C(=O)CCc2c(C)noc2Cl)no1` (centres undefined), the INHIBITION was 1.78%. Then `O=C(C1CCCC1)N1CCO[C@H]2[C@H](OCC3CCOCC3)CC[C@@H]21`, with -26.5%; and `COCCN1CCN(c2ccc(C)nn2)Cc2ccc(C)nc21`, with 51.2%; and `Cc1ccnn1CCC(=O)N1CCCC1c1cc2cccnc2[nH]1` (centres undefined), with 6.26%. Consider `COc1ccc(CNC(=O)C2=NN(c3ccc(C)cc3)C(=O)CN2)cc1`, for which the INHIBITION amounted to 79.5%.

Take `Cc1cnn(CC2CCCN2Cc2noc(CC(C)C)n2)c1` (centres undefined): the INHIBITION was determined as 17.4%. As for `CCn1ncc2[nH]c(-c3ccc(OC)c(COC)c3)nc21`, the figure is -45.8%; as for `c1cnc(N2CCCC3(CCN(Cc4ccsc4)C3)C2)nc1` (centres undefined), 53.2%. As for `CCCc1cc(C(=O)N(C)Cc2cccc3cnccc23)n(C)n1`, the figure is 6.33%; as for `CN(Cc1cc2n(n1)CCCN(C(=O)N1CCCC1)C2)Cc1nccs1`, 38.5%. In the case of `CN(Cc1ccncc1)C1CC2(CCN(C(=O)c3ccnnc3)CC2)C1`, the INHIBITION was -5.63%. Then `CNc1ncc(CN(C)Cc2cc(O)c3cccc(Cl)c3n2)cn1`, with 60.4%. For `Cc1c(C(=O)N2CCSCC2)sc2nc(C(F)(F)F)ccc12`, the INHIBITION was determined as 14.9%. As for `CN1CCN(Cc2cnc3n2CCN(C(=O)c2ccccn2)C3)CC1`, the figure is 40.4%; as for `CO[C@@H]1CCN(Cc2ccccn2)[C@@H]2CN(Cc3ccco3)C[C@@H]21`, 20.9%. As for `CCOc1ccc(C(=O)Nc2c(C)nc3ccccn3c2=O)cc1`, the INHIBITION stood at 56.5%. Turning to `COc1nn(C)cc1C(=O)N1CCC(c2nnc(-c3ccsc3)o2)CC1`, the INHIBITION amounted to 43.3%. As to `CCSc1ccc(NC(=O)N2CCCC2c2ccncc2)cn1` (centres undefined), the INHIBITION turned out to be 35.2%. As for `Cc1nc(C)n(CC2CN(Cc3cccc(OC(C)C)c3)CCO2)n1` (centres undefined), the figure is 45.7%.
